# Compound activity: PubChem BioAssay, several laboratories
# HTR5A ag = HTR5A agonists in luminescence cell assay, primary screen, counter-screen for OPRM1-OPRD1 heterodimer agonist project, full-deck HTS. activation, % at 9.3 µM. 5-hydroxytryptamine receptor 5A (Homo sapiens), P47898. AID 504692, 2011. actives 0.61% (n = 340,000). cell-based; in the data active = activation mostly above about 9.5%, no sharp cut-off; inactive = mostly below about 7.6%;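 also: 0% = cells with vehicle only and 100% = reference agonist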
# Target sequence (P47898 whole entry, looked up): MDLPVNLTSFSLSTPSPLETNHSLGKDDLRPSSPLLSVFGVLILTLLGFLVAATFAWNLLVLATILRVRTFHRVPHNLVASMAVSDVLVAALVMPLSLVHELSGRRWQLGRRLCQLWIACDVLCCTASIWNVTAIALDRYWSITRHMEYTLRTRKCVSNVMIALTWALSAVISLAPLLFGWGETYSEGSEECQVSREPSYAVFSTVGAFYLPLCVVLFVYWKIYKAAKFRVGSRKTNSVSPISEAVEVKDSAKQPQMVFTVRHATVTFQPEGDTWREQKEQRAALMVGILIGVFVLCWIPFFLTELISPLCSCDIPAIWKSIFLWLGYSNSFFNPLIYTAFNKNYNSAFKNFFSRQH
# Yeast superoxide = reduction of superoxide in aged yeast, primary screen, HTS | S. cerevisiae aged cells, superoxide DHE fluorescence; hits give low values | actives 0.18% (n = 330,000) | superoxide response (% of plate mean), % at 10 µM;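 active = superoxide response under a set limit, about three screen SD below normal, cut at about 65% in these data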;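 also: yeast aged for seven days with compound at 30 °C before DHE staining; 100% = average MFI of all compound-treated wells on the plate with controls excluded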
# OPRM1-OPRD1 ag = agonists of OPRM1-OPRD1 heterodimerization, primary screen, cell-based, luminescence; Mu-type opioid receptor (Homo sapiens) + Delta-type opioid receptor (Homo sapiens), …; cells; activation, % at 9.3 µM; actives 0.3% (n = 340,000);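 also: 0% = vehicle-treated cells and 100% = reference agonist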
# HTR5A inv ctr = HTR5A inverse agonists in luminescence cell assay, primary screen, counter-screen for OPRM1-OPRD1 heterodimer inverse agonist project, full-deck HTS; 5-hydroxytryptamine receptor 5A (Homo sapiens), P47898; HTR5A cell line, inverse agonism; inhibition, % at 9.3 µM; actives 0.083% (n = 340,000); AID 504634, 2011; in the data active = inhibition mostly above about 23%, no sharp cut-off; inactive = mostly below about 18%;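 also: 0% = cells with DMSO and 100% = no-cell wells with DMSO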
# MOR-DOR inv ag = inverse agonists of MOR-DOR heterodimerization, primary screen, cell-based, luminescence; inhibition, % at 9.3 µM; cell-based MOR-DOR heterodimer luminescence, inverse agonism; Mu-type opioid receptor (Homo sapiens) + Delta-type opioid receptor (Homo sapiens), …; actives 0.21% (n = 340,000); in the data active = inhibition above about 22%, passing the limit was not always enough;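 also: 0% = cells with DMSO and 100% = wells without cells with DMSO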
# PvdQ acylase = P. aeruginosa PvdQ acylase inhibitors, primary screen, biochemical, fluorescence, plate reader and imaging, single point | PvdQ acylase [Pseudomonas aeruginosa LESB58] | inhibition, % at 10 µM | purified PvdQ acylase | AID 488965, 2010 | actives 0.063% (n = 340,000); in the data active = inhibition above about 30%, passing the limit was not always enough;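 also: 0% = vehicle neutral wells and 100% = reference inhibitor wells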
# OPRM1-D1 ag cf = agonists of MOR-DOR heterodimerization, confirmation, cell-based, luminescence; shares compounds with OPRM1-OPRD1 ag; cells, luminescence complementation; activation, % at 9.3 µM; actives 45% (n = 830); AID 504904, 2011;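 also: 0% = vehicle-treated cells and 100% = reference agonist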
# HTR5A ag counter = HTR5A agonists in cells, counter-screen for OPRM1-OPRD1 heterodimer agonist project, cell-based, luminescence. shares compounds with OPRM1-OPRD1 ag. HTR5A agonist counterscreen. activation, % at 9.3 µM. actives 8% (n = 830); in the data active = activation above about 17%;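 also: 0% = vehicle-treated cells and 100% = reference agonist response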
# * = called active by the depositor; i = inactive; · = no result shown. An excerpt weighted towards active compounds, which were near 1.3% of everything screened. Rule as the data show it, unless noted: active = activation above about 18%; inactive = the rest.
SMILES,HTR5A ag,Yeast superoxide,OPRM1-OPRD1 ag,HTR5A inv ctr,MOR-DOR inv ag,PvdQ acylase,OPRM1-D1 ag cf,HTR5A ag counter
COc1ccc(C(=O)N(Cc2ccccc2)c2cccc(C)c2)c(OC)c1OC,1,101,-3,15,17,-11,·,·
CCCCCCCCC[n+]1cccc2c3ccccc3ccc21,4,108,-2,-11,9,-13,·,·
O=C(Nc1ccccc1N1CCOCC1)c1ccc2nc[nH]c2c1,2,·,19*,-5,-88,5,16,2
S=C(NCCc1ccccc1)N1CCN(C23CC4CC(CC(C4)C2)C3)CC1,-3,94,20*,7,-96,12,10,1
C[C@H](CCC(=O)O)[C@H]1CC[C@H]2[C@@H]3CC[C@@H]4C[C@H](O)CC[C@]4(C)[C@H]3CC[C@]12C,-2,66,-3,-11,14,-16,·,·
Cc1cc(NC(=O)c2ccc(COc3ccc(Cl)c(C)c3)o2)no1,0,92,2,1,-10,-8,·,·
O=C(O)/C=C/C(=O)NC1CCCCCCCCCCC1,1,96,0,-3,1,-9,·,·
CCc1ccc(C(=O)Nc2ccc3c(c2)n(C)c(=O)n3C)cc1,5,97,0,-12,2,7,·,·
COc1ccc(OC)c(/C=C/c2nc3ccccc3[nH]c2=O)c1,7,116,21*,-17,-115,3,7,8
Cc1cccc2c1cnn2C(=O)Nc1ccccc1Cl,0,106,-1,0,6,-10,·,·
Cc1ccc(NC(=O)Cn2nnc(C(=O)Nc3ccc(C)c(C)c3)c2N)cc1,4,113,-1,-14,4,-14,·,·
Cc1ccc(-n2c([S-])c(C(=O)Nc3ccc(OC(F)F)cc3)[n+]3ccc(C(=O)NCCO)cc23)cc1C,-2,91,19*,20,-93,-11,0,3
CC(=O)Nc1ccc(S(=O)(=O)NN=CCCc2ccccc2)cc1,1,·,-3,-4,14,-6,·,·
Cc1ccc(C)c(NC(=S)NNC(=O)c2csc3c2CCCC3)c1,0,100,0,-8,2,8,·,·
Cc1cc(C)c(C#N)c(SCC(=O)Nc2ccc(S(=O)(=O)Nc3ncccn3)cc2)n1,4,·,-3,-9,12,-11,·,·
CN(C)C(CNC(=O)c1cnc(Cl)c(Cl)c1)c1ccccc1 (stereo unspecified),-1,103,353*,3,i,-5,374*,0
COc1ccc(S(=O)(=O)O/N=C2\CCSc3ccc(C)cc32)cc1,-2,95,5,-7,-21,-15,·,·
N#Cc1c(C(F)(F)F)cc(-c2ccc(Cl)cc2)[nH]c1=O,-1,100,-1,14,6,-54,·,·
Cc1cc(C)cc(NC(=O)Cn2nnc(C(=O)NCc3ccccc3Cl)c2N)c1,10,102,25*,-8,-136,-12,12,-2
O=C(Oc1ccc2c(c1)OCO2)c1cc2c(s1)CCC2,15,100,22*,-1,-117,1,0,1
Cc1ccc(C)c(-n2cc(CNCCc3cnccn3)c(-c3ccccc3)n2)c1,8,98,54*,-25,-275,-15,79*,-1
COc1ccc(C(CNC(=O)C(C)c2ccc3cc(OC)ccc3c2)N(C)C)cc1 (stereo unspecified),5,93,23*,-15,-188,3,56*,-4
O=C(NCC(=O)N1CCN(c2ccccn2)CC1)c1ccc(Br)o1,3,97,-2,-2,11,-15,·,·
CC(=O)CSc1ccc(-c2nc3cc(C)c(C)cc3[nH]2)cn1,-6,95,47*,-13,-242,-9,32*,0
CCCCN(C)C(=O)Cn1cnc2sc(C)c(S(=O)(=O)N3CCN(c4ccccc4OC)CC3)c2c1=O,-6,115,-2,15,12,-7,·,·
SMILES,HTR5A ag,Yeast superoxide,OPRM1-OPRD1 ag,HTR5A inv ctr,MOR-DOR inv ag,PvdQ acylase,OPRM1-D1 ag cf,HTR5A ag counter
COc1ccc(-c2nc(CN3CCC(c4ccccc4)CC3)c(C)o2)cc1OC,4,93,4,6,-22,-6,·,·
Cc1cc(-c2nn(-c3ccccc3F)cc2CN2CCN(c3ccccn3)CC2)c(C)s1,-1,97,28*,3,-135,1,3,0
O=C1C=C(c2c(O)ccc3ccccc23)c2ccccc2C1=O,10,·,54*,-39,-280,-9,47*,14
CN(C)C(CNC(=O)c1cc(S(=O)(=O)N(C)c2ccccc2)ccc1Cl)c1ccccc1 (stereo unspecified),6,111,-1,-17,4,4,·,·
COc1ccc(C2CC(c3ccc(Br)cc3)=NN2C(=O)CSC2=NCCS2)cc1 (stereo unspecified),0,99,102*,12,-492,-9,7,9
Cc1onc(-c2ccc(Cl)cc2)c1-c1ccnc(SCC(=O)Nc2ccc(C(C)C)cc2)n1,2,93,56*,-6,-294,-18,0,-3
CC(=O)c1cccc(NS(=O)(=O)c2cc3c(cc2C)N(C(C)=O)CCO3)c1,-1,78,1,0,-7,-9,·,·
Cc1ccc(Cn2ccc(=O)c(OCc3c(Cl)cccc3Cl)c2C)cc1,2,106,28*,-15,-169,-17,0,24*
CN(CC(=O)Nc1ccc(F)c(F)c1F)C(=O)Cc1ccc(S(=O)(=O)N2CCOCC2)s1,3,·,-1,-12,3,-10,·,·
O=C(Nc1ccccc1N1CCOCC1)c1cccc(F)c1,0,105,-2,-1,9,-13,·,·
CN(C)CCCN(C(=O)c1ccc(S(=O)(=O)N2CCCCCC2)cc1)c1nc2ccc(F)cc2s1,2,114,155*,-3,i,7,3,2
